The list is not random: actives were taken first. Their share in the collection is about 19%.
Pf growth 96h: P. falciparum growth inhibition at 96 hour, primary screen for plastid delayed-death inhibitors; Potency, µM (series often up to 28.7 µM), actives largely listed as inhibitors; hit rate 6.9% among 320,000; P. falciparum luciferase reporter growth, 96 h
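Two-generation exposure (96 h) targets delayed-death phenotype. Reporter parasites carrying integrated firefly luciferase, in red cells at 2% hematocrit and 0.05% parasitemia final, kept at 37 C, 5% CO2; luminescence loss indicates inhibition.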
Shiga inhibitor: inhibitors of Shiga toxin in Vero cells | hit rate 9.2% among 290,000 | Vero cells, Shiga toxin protein synthesis inhibition reporter | inhibition, % at 38.7 µM; in the data active means inhibition mostly above about 28%, no sharp cut-off; inactive means mostly below about 43%
Cycloheximide cs: counter-screen hit for Shiga toxin inhibitors, cycloheximide; cell reporter, cycloheximide protein synthesis inhibition counterscreen; hit rate 12% among 300,000; max response, %; in the data active means max response mostly above about 13%, no sharp cut-off; inactive means mostly below about 14%; further: read at 38.3 µM for the half of the compounds with a filed dose
SARS PLpro yeast: blocks SARS-CoV papain-like protease in a yeast assay. AID 485353. S. cerevisiae expressing SARS-CoV PLpro, growth rescue. Potency, µM (top dose mostly 32.9 µM), usual class: activators. hit rate 0.19% among 330,000; calls by dose curve; further: nearly all actives have a fitted effect of over 55% in size
AMA1 RON2 block: inhibitors of Plasmodium falciparum AMA1-RON2 interaction | AlphaScreen AMA1-biotinylated RON2 peptide binding | Potency, µM (highest dose often 58.2 µM), usual class: inhibitors | hit rate 0.2% among 360,000 | AID 720542; further: nearly all actives have a fitted effect of over 45% in size
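AMA1 (3D7) with his tag at 25 nM final met compounds first, then biotinylated RON2 peptide at 25 nM; detection used donor plus acceptor beads, 10 µg/mL apiece, read by AlphaScreen after 30 min at room temperature.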
Pf growth 48h: P. falciparum growth inhibition at 48 hours (one generation); Potency, µM (doses to about 28.7 µM), most hits filed as inhibitors; hit rate 5.9% among 310,000; P. falciparum luciferase growth in erythrocytes, 48 h
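Luciferase-expressing P. falciparum in infected erythrocytes (2% hematocrit, 0.1% parasitemia final) in RPMI 1640/0.5% Albumax were exposed to compound for 48 hours at 37 C, 5% CO2; growth read as luminescence.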
Of the large screens only hits and unclear results are named; the others gave an inactive call. Unless noted, the call rests on the fitted dose curve; in most records, active means well fitted curve in the direction sought with a large enough effect; inconclusive means small, poorly fitted or top-dose-only effect, or another doubt; inactive means no such curve, though single readings can be large; an effect the other way counts as inactive or inconclusive.

Cc1ccccc1NC(=O)COc1ccc(Br)cc1C	Pf growth 96h inconclusive, Shiga inhibitor 54.4, Cycloheximide cs 41.1
O=C(N/N=C/c1ccccc1F)NC12CC3CC(CC(C3)C1)C2	Pf growth 96h inconclusive, Shiga inhibitor 54.0, Cycloheximide cs 33.0
COc1ccc(-c2cc(=O)c3ccc(O)cc3o2)cc1	none (no result: Pf growth 96h, Shiga inhibitor, Cycloheximide cs, SARS PLpro yeast, Pf growth 48h)
CC(C)c1nnc(NC(=O)c2ccc3ccccc3c2)s1	Shiga inhibitor 108, Cycloheximide cs 51
c1ccc(Oc2cc(-n3cncn3)ncn2)cc1	Shiga inhibitor 39
CCCCC1CCc2[nH]nc(C(=O)O)c2C1 (centres undefined)	Pf growth 96h inconclusive, Pf growth 48h inconclusive (no result: Shiga inhibitor, Cycloheximide cs)
COc1ccc(C)cc1NC(=O)CSc1nnc(-c2ccco2)n1N	none
CN(c1ccccc1)c1nc(N)c([N+](=O)[O-])c(N2CCOCC2)n1	none
COC1CC(=C(c2cccs2)c2cccs2)C[N+](C)(C)C1 (centres undefined)	Pf growth 48h 4.8µM (no result: Shiga inhibitor, Cycloheximide cs, SARS PLpro yeast, AMA1 RON2 block)
CC1=Nc2cc([N+](=O)[O-])ccc2NC(C)(C)C1	Shiga inhibitor 115, Cycloheximide cs 62, Pf growth 48h inconclusive
CCn1ccnc1CN(C)Cc1cn(-c2ccc(C)cc2)nc1-c1ccc(F)cc1	none
COc1cc(O)cc2cc3c(c(O)c12)C(=O)CC(C)(O)O3 (centres undefined)	Shiga inhibitor 37, Cycloheximide cs 35, AMA1 RON2 block inconclusive, Pf growth 48h inconclusive
COC(=O)C1C(=O)C=C(Nc2ccc(F)cc2F)CC1c1ccc(OC)cc1 (centres undefined)	none
O=Cc1ccc(-c2nc3ccccc3s2)o1	Shiga inhibitor 61, Cycloheximide cs 29
CCc1ccccc1NC1Nc2cc(C)nn2S1 (centres undefined)	none
COc1ccc(C(=O)NNC(=O)c2ccc(C(C)(C)C)cc2)cc1	none
COc1cc(C(C)=O)ccc1OCC(=O)Nc1ccc(S(=O)(=O)N2CCCCC2)cc1	none (no result: Pf growth 96h, Shiga inhibitor, Cycloheximide cs, SARS PLpro yeast, Pf growth 48h)
Cc1cccc(OCCn2c(=S)[nH]c3ccccc32)c1	Pf growth 96h 13.1µM, Cycloheximide cs 13.4, Pf growth 48h inconclusive
O=C1CCCN1CC(O)CS(=O)(=O)Cc1ccc(Cl)c(Cl)c1 (centres undefined)	none
C[C@@H]1CN([C@H](C)CO)C(=O)c2cc(Br)cnc2O[C@H]1CN(C)Cc1ccccc1	none (no result: Pf growth 96h, Shiga inhibitor, Cycloheximide cs, SARS PLpro yeast, Pf growth 48h)
Cc1cccc(/C=N/NC(=O)NC23CC4CC(CC(C4)C2)C3)n1	Cycloheximide cs 19.8
Cc1ccc(-n2ncc(C(=O)N3CCN(C(=O)c4ccco4)CC3)c2C2CCN(C(=O)OC(C)(C)C)CC2)cc1C	Pf growth 48h 4.65µM
CCOC(=O)C1=C(C)N=C2SC(C)C(=O)N2C1c1ccc(C(=O)OC)cc1 (centres undefined)	Pf growth 96h 3.7µM
CCOC(=O)C1(CCCc2ccccc2)CCN(C(=O)c2ocnc2C)CC1	Pf growth 48h inconclusive
O=[N+]([O-])c1cc(C(F)(F)F)ccc1Sc1ccc2ccccc2n1	AMA1 RON2 block inconclusive
Cc1ccc(NC(=O)N2CCC(NC(=O)c3cccc(C)c3)CC2)cc1	Pf growth 96h 10.4µM, Pf growth 48h inconclusive
CCc1ccc(CN(C(=O)c2oc3ccccc3c2C)C2CCS(=O)(=O)C2)cc1 (centres undefined)	Pf growth 96h inconclusive, Pf growth 48h inconclusive
Clc1ccccc1OCCCOc1cccc2cccnc12	Cycloheximide cs 37 (no result: Shiga inhibitor)
O=C(Nc1nnc(/C=C/c2ccccc2)s1)c1ccco1	Shiga inhibitor 63, Cycloheximide cs 30
C=CCN1CCN(C(c2ccc(OC)c(OC)c2)c2nnnn2C(C)(C)C)CC1 (centres undefined)	Pf growth 48h inconclusive
CCOc1ccc2nc(N3CCC(C(=O)Nc4ccc(Br)cc4F)CC3)sc2c1	Shiga inhibitor 173, Cycloheximide cs 35 (no result: Pf growth 96h, SARS PLpro yeast, AMA1 RON2 block, Pf growth 48h)
O=C(OC1CCOC1=O)c1cc(S(=O)(=O)N2CCOCC2)c(Cl)cc1Cl (centres undefined)	none (no result: Shiga inhibitor, Cycloheximide cs)
CCOC(=O)/C=c1\s/c(=C\c2sccc2C)c(=O)n1CC(=O)NCc1ccc(C)cc1	none (no result: AMA1 RON2 block)
